In all, about 360,000 compounds went through this assay and about 9,100 (2.5%) were called active. About 4% were inconclusive and are not listed. Rule as the data show it: active = max response below about -50%; inconclusive = no clear call, values can overlap the other calls; inactive = above that. Many of the other results were omitted from the sample, so actives are more common in it than they were.
These compounds were tested against D(3) dopamine receptor (Homo sapiens) (UniProt P35462) (assay: qHTS of D3 Dopamine Receptor Antagonist: qHTS). Conditions: D3R cells, DiscoveRx beta-arrestin luminescence, antagonist mode; stronger effect = lower value.
Chain of D(3) dopamine receptor (Homo sapiens) (P35462 whole entry, looked up): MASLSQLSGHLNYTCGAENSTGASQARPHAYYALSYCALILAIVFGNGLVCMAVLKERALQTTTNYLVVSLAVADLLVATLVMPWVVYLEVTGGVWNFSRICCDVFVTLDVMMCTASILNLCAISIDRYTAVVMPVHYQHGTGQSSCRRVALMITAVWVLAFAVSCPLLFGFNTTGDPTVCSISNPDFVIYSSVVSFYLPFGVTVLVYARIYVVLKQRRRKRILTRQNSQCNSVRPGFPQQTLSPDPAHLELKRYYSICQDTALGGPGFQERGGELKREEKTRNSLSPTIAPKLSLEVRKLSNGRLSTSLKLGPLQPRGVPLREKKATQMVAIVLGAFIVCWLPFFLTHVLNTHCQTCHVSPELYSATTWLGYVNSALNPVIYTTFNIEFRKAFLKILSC
Summary of the method: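 Cells plated overnight at 1500 cells/well, then exposed to library compounds with dopamine controls for 90 minutes at 37 degrees C. DiscoveRx reagent added for 30–60 minutes at room temperature; luminescence read, quantitative HTS format.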
% is scaled to controls: 0 for no effect and ±100 for the full control effect.

Max response, negative = inhibition, inactive:
Cc1nc2c(OCc3cccc(Cl)c3)cccn2c1N(C)CC1CC1 -0.943%, COc1cccc(/C=C2\SC(=S)N(CCCC(=O)N3CCOCC3)C2=O)c1 -20.9%, N#CCCN(C(=S)Nc1ccc(Cl)c(Cl)c1)C1CCCCC1 2.54%, O=C(c1cccs1)N1C[C@H](n2cc(C3CC3)nn2)[C@@H](O)C[C@@H]1c1ccccc1 -2.86%, COc1ccc(OCCCC(=O)Oc2ccc(OC)cc2)cc1 12.3%, O=C(NNC(=O)c1ccccc1O)c1ccccc1O 5.67%, O=C(CSc1nnnn1-c1ccccc1)NCc1ccco1 -1.61%, C[C@H](CO)N1C[C@H](C)[C@@H](CN(C)S(=O)(=O)c2ccc(F)cc2)OCc2cnnn2CCCC1=O -22.3%, Cc1ccc(-c2nc3ccc(Br)cn3c2Cc2ccccc2C(F)(F)F)cc1 -15%, OC[C@@H]1CN(Cc2ccc(F)cc2)C[C@H](n2cnc3c(NC4CCCC4)ncnc32)O1 4.42%, COc1ccccc1-c1cc(NC(C)=O)c2ncc(-c3ccc(F)cc3)n2c1 0%, COc1ccc(OC)c(C(=O)NC2CCCc3c2cnn3-c2cc(C)cc(C)c2)c1 (centres undefined) 57.4%, CC1(C(=O)NS(=O)(=O)Cc2cccc(Cl)c2)CCN1C(=O)Cc1ccccc1 (centres undefined) -2.25%, Cc1ccc(Cn2cc(CN3CC(N4CCN(C)CC4)CS3(=O)=O)nn2)cc1 (centres undefined) -6.65%, O=C(Nc1cc(S(=O)(=O)N2CCOCC2)ccc1Cl)c1cc(=O)c2ccccc2o1 17%, COc1ccccc1Cc1c(-c2ccc(Cl)cc2)nc2c3ccccc3ccn12 7.3%, COC(=O)C(C)n1cnc2c(nnn2-c2ccc(F)cc2)c1=O (centres undefined) 0%, COc1ccc(NC(=O)CN2C(=O)NC(C)(c3ccccc3)C2=O)cn1 (centres undefined) 28.1%, CCc1nc(NCCO)c(C#N)c2c1CCCC2 -13.6%, Cc1ccc(-c2ccc(CN3C(C(C)C)C(=O)N(Cc4cn(CCC5OCCO5)nn4)CCS3(=O)=O)cc2)cc1 (centres undefined) 5.58%, COC(=O)CN1C(=O)C(O)=C(C(C)=O)C1c1ccc([N+](=O)[O-])cc1 (centres undefined) -23.2%, CC(C)C[C@H]1CNC(=S)N1C[C@H]1CCCN1C[C@H](Cc1ccc(O)cc1)N1C[C@H](Cc2ccc(O)cc2)N(CC2CCCCC2)C1=S 4.99%, CN(C(=O)CN1CCN(c2cc(-c3ccc(OCc4ccccc4)cc3)ncn2)CC1)c1ccccc1 49%, CSc1ncccc1C(=O)N1CCCC(Nc2ccc(F)c(F)c2)C1 (centres undefined) 1.51%, COc1ccc([C@@H]2[C@@H]3C(=O)N(C(C)(C)C)C(=O)[C@@H]3[C@]3(Cc4ccccc4)C(=O)N(c4cccc(Br)c4)C(=O)N23)cc1 8.03%, CCNC(=S)NNC(=O)C1CCN(Cc2ccccc2)CC1 -27.2%, CCN1C(=O)[C@@H]2[C@@H]3CN(S(=O)(=O)c4ccccc4C)[C@@H](c4ccc(Cl)cc4)[C@@H]3C(=O)C[C@@H]2C1=O -17.8%, Cc1cc(=O)oc2cc(NC(=O)C(C)Oc3ccccc3)ccc12 (centres undefined) 18.8%, CCc1cc(C(=O)N(CC)CC(=O)Nc2c(F)cccc2F)sc1C 0%, COc1ccc(S(=O)(=O)N2CCCCC2c2cc(C(=O)NCc3ccc(F)cc3)no2)cc1 (centres undefined) 8.77%, Cc1c(C(=O)NCc2ccc(C#N)cc2)sc(=O)n1Cc1ccc(C(=O)N(C)C)cc1 16.1%, O=S1(=O)CC(N2CCSCC2)CN1Cc1cn(Cc2cccc(Cl)c2)nn1 (centres undefined) 26.4%, OCCN1CCN(C(=S)c2ccc(-c3ccccc3)cc2)CC1 -6.47%, O=C1NC[C@@H](CCCCN2CCN(CCc3ccc(O)cc3)C(=O)C2=O)N(CC2CCCCC2)C1=O 0%, COc1ccc(CN2C(=O)C(CC(=O)NCc3cccc4ccccc34)CC(C(=O)N3CCOCC3)=C2C)cc1 (centres undefined) -2.29%, Cc1cc2c(cc1C)N1C(=O)c3cc4ccccc4cc3NC(=O)C1C(=O)N2 (centres undefined) 0%, COc1ccc(NC(=S)N2CCC(NC(=O)c3cccc(F)c3)CC2)cc1 -3.67%, O=C(NCc1cccnc1)c1ccc2nc([C@@H]3O[C@H](CO)[C@H](O)[C@H](O)[C@H]3O)[nH]c2c1 40.4%, Cc1cc(C)cc(NC(=O)C2CCCN2S(=O)(=O)c2cccc3cccnc23)c1 (centres undefined) -1.4%, CNc1ccc([N+](=O)[O-])cc1C(=O)O -6.53%, Nc1nc2cc(Cl)ccc2n1N 0%, Cc1nc(Nc2ccc3c(c2)OCCO3)c2nnn(Cc3ccccc3Cl)c2n1 -26.4%, Cc1cccc(NC(=O)COc2ccc(Br)cc2C)n1 2.17%, CC1CC(NC(=S)N(C)C)CC(C)(C)C1 (centres undefined) -2.04%, Nc1nc(CSc2nnnn2-c2ccccc2)nc(Nc2ccccc2)n1 16%, CCOC(=O)C(C)n1cnc2c(nnn2-c2ccc(F)cc2)c1=O (centres undefined) -1.26%, Cc1cccc(C(=O)C(O)(c2ccccc2)C2CCCCC2=O)c1 (centres undefined) 6.43%, O=C1CC[C@@H](C(=O)N2CSC[C@@H]2C(=O)Nc2ccc(C(F)(F)F)cc2)N1 -3.96%

Max response, negative = inhibition, active:
CN(O)C(=S)c1ccccc1 -113%, COc1ccc(C(CNC(=O)c2cccc(NS(=O)(=O)c3ccc(C)c(F)c3)c2)N2CCCC2)cc1 (centres undefined) -55.7%, COc1ccc(CN2CCN(C(=O)c3cc(C4CC4)nn3-c3ccccc3)CC2)cc1F -50%, OC(COc1ccc(F)cc1Cl)CN1CCc2ccccc2C1 (centres undefined) -83.8%, COc1ccc(S(=O)(=O)/N=C2\C=C(NS(=O)(=O)c3ccccc3)C(=O)c3ccccc32)cc1 -59.6%, O=c1[nH][nH]c(C(F)(F)F)c1C=NCc1ccccc1Cl -70.6%, COc1ccc(C(CNC(=O)c2cccc(S(=O)(=O)Nc3ccc(Br)cc3)c2)N(C)C)cc1 (centres undefined) -53.5%, c1ccc(-c2nccc(-c3ccc(-n4cnc5ccccc54)cc3)n2)nc1 -53.4%, Cc1nc(Nc2ccc(S(=O)(=O)N3CCCC3)cc2)c2nnn(Cc3ccccc3)c2n1 -69.4%, Cc1cc(=O)oc(C)c1C(=O)NCCN(C)Cc1ccccc1 -76.1%, CCCN1CC=C2C(C#N)=C(N)C(C#N)(C#N)C(c3cc(OC)ccc3OC)C2C1 (centres undefined) -67.2%

Source: PubChem BioAssay AID652054 (National Center for Advancing Translational Sciences (NCATS), 2013)
